Source: PubChem BioAssay (NCATS)
Results filed as inconclusive are left out. Active and inactive are the calls of the source. The call rests on the fitted dose curve; in most records, active means well fitted inhibition curve with a large enough effect; inconclusive means small, poorly fitted or top-dose-only effect; inactive means flat fitted curve, though single readings scatter.

Legend:
Assay in all cases: qHTS profiling for inhibitors of Plasmodium falciparum proliferation (AID 504749); further: nearly all actives have a fitted effect of over 60% in size
Conditions in all cases: P. falciparum in erythrocytes, SYBR Green DNA, 72 h; series mostly up to 12.8 µM
CP265 = system: CP265
In short: (§1)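 Three-day growth assay of blood-stage parasites in erythrocytes (0.3% parasitemia, 2.5% hematocrit) at 37 C, 5% CO2, quantified by SYBR Green DNA staining after overnight detergent lysis.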

CP266 = system: CP266
In short: as §1

CP268 = system: CP268
In short: as §1

CP269 = system: CP269
In short: as §1

CP286 = system: CP286
In short: as §1

CP291 = system: CP291
In short: as §1

CP297 = system: CP297
In short: as §1

CP305 = system: CP305
In short: as §1

CP315 = system: CP315
In short: as §1

CP325 = system: CP325
In short: as §1

CP329 = system: CP329
In short: as §1

CP335 = system: CP335
In short: as §1

DFO2036 = system: DFO2036
In short: as §1

DIV14 = system: DIV14
In short: as §1

DIV17 = system: DIV17
In short: as §1

DIV30 = system: DIV30
In short: as §1

Dd2 = system: Dd2
In short: as §1

ECU = system: ECU
In short: as §1

FAB9 = system: FAB9
In short: as §1

GB4 = system: GB4
In short: as §1

HB3 = system: HB3
In short: as §1

ICS = system: ICS
In short: as §1

JCK = system: JCK
In short: as §1

N140 = system: N140
In short: as §1

P93_24 = system: P93_24
In short: as §1

P94_40 = system: P94_40
In short: as §1

PAD = system: PAD
In short: as §1

PC15 = system: PC15
In short: as §1

PC26 = system: PC26
In short: as §1

PC49 = system: PC49
In short: as §1

SC27B = system: SC27B
In short: as §1

TAB109 = system: TAB109
In short: as §1

TAB113 = system: TAB113
In short: as §1

TAB165 = system: TAB165
In short: as §1

W2 = system: W2
In short: as §1

Measured: Potency

CC(=O)[C@]1(O)CCC2C3C=C(Cl)C4=CC(=O)C5CC5[C@@]4(C)C3CC[C@]21C (stereo not given in full)
inactive: all assays above
